Assay results from PubChem BioAssay (EPA / NIEHS).
Active and inactive are the calls of the source. The calls were made as follows: active = hit-call score of the fitted dose curve at least 0.9, where 1 is the maximum; inactive = score below 0.9.

These compounds were tested on ABC Transporter (ABCC3), ABCC3 (gene 8714) (assay: LTEA_HepaRG_ABCC3: Life Technologies and Expression Analysis (LTEA) Assay for ABC Transporter (ABCC3) using HepaRG (AID 2283462)). Settings: mRNA level, 48 h; actives raise or lower the signal.
Procedure: LTEA_HepaRG is a cell based, multiplexed-readout assay that uses HepaRG, a human liver cell line, with measurements taken at 48 hours after chemical dosing on a 96-well plate.LTEA_HepaRG_ABCC3 is one of 102 assay component(s) measured in the LTEA HepaRG cell culture assay. It is a marker of NR mediated transport.Data from the assay component LTEA_HepaRG_ABCC3 was analyzed into 1 endpoint. This assay endpoint, LTEA_HepaRG_ABCC3, was analyzed with bidirectional fitting relative to DMSO as the negative control and baseline of activity. Using a type of inducible reporter, measures of mRNA induction for gain or loss-of-signal activity can be used to understand regulation of transcription factor activity. To generalize the intended target to other relatable targets, this assay endpoint is annotated to the transporter intended target family, where the subfamily is ABC transporter.
A total of 1060 chemcials from the ToxCast library were tested in eight-point concentration-response experiments. Cell culture and cytotoxicity assays were conducted at Thermo Fisher Scientific's Custom Services facility (Madison, WI). A single lot of human HepaRG cells (Thermo Fisher Scientific, Frederick, MD) was used for the cell culture experiments. 96-well format collagen type I coated plates of human HepaRG cells were prepared using established methods. Briefly, cryopreserved HepaRG cells were thawed, plated at a density of approximately 100,000 cells/well in HepaRG Thaw, Plate, and General Purpose media (HPRG770, Thermo Fisher Scientific), and incubated for 48 hours. 0.5% DMSO was selected as vehicle control to balance the requisite need of DMSO in HepaRG cultures to maintain differentiation (for example, baseline metabolism, proportions of hepatocytes vs. cholangiocytes), while enabling further hepatic receptor pathway activation (for example, PXR and CAR) in response to chemical exposure. 48 hours after plating, the culture medium was replaced with HepaRG Serum-Free Incudtion Media. Cells were exposed to each test chemical in duplicate and maintained in CO2 incubators for another 48 hours. Chemical plates were thawed to room temperature and 200x concentrations of treatment groups were prepared. 8-point conentration-reponse curves were made with the highest exposure at 100 uM, followed by half-log dilutions, all in 0.5% DMSO. Each test plate contained variouse controls, induction positive controls (1mM phenobarbital), cytotoxicity positive controls ([…] aflatoxin B1), vehicle controls (0.5% DMSO), and total lysis controls (0.5% DMSO). Cell morphology images were taken using an Essen IncuCyte FLR automated microscope, with six 96-well plates imaged in about 24 minutes. Images were captured and exported and JPEG files. Spent culture media was transfered to black-well plates for the LDH assay, and remaining media was sorted at -80 C for later use. Cells were treated with RLT buffer and frozen until shipped for gene expression analysis. Total RNA was isolated from the cell suspension in 75 uL of Buffer RLT (Qiagen, Germantown, MD 20874) by Quintiles/Expression Analysis (Durham, NC) using a custom isolation procedure. Total RNA from each plate well was transferred to a preamplification plate. Fluidigm's 96.96 Dynamic ArrayTM (Fluidigm, Amsterdam, the Netherlands) technology was used for gene expression analyses by quantitative reverse transcription polymerase chain reaction (qRT-PCR, performed by Quintiles/Expression Analysis, Durham, NC)89. Standard TaqManTM Assays (Applied Biosystems/ThermoFisher Scientific, Foster City, CA) were used to assess the expression of 93 genes selected based on their selectivity and sensitivity to important hepatic receptors known to be modulated by environmental chemicals; importance in human hepatocyte functionality; and hepatotoxicity. […]
In the case of C=CCc1ccc(OC)c(OC)c1, the outcome is reported as “inactive”.
OCC(O)CO was tested, and the outcome was “inactive”.
In the case of CC(C)OC(=O)C(C)(C)Oc1ccc(C(=O)c2ccc(Cl)cc2)cc1, the outcome is reported as “inactive”.
With O=C(O)c1cccnc1 the outcome was “inactive”.
O=C1NC(=O)C(c2ccccc2)(c2ccccc2)N1 was tested, and the outcome was “inactive”.
In the case of CCCCC(CC)COC(=O)CCCCCCCC(=O)OCC(CC)CCCC (stereo not given), the outcome is reported as “inactive”.
In the case of O=C(NS(=O)(=O)/C=C/c1cccs1)c1ccc(F)cc1Br, the outcome is reported as “inactive”.
Oc1ccccc1O was tested, and the outcome was “inactive”.
For Cc1cc(Cc2ccc(N)c(C)c2)ccc1N, the outcome was “inactive”.
With CC1=C(C)S(=O)(=O)CCS1(=O)=O the AC50 was 0.171 µM (active).
In the case of C=CCCCCCCCCCCCC, the outcome is reported as “inactive”.
For CCCCCCC(CCCCCCCCCCC(=O)OCC(COC(C)=O)OC(C)=O)OC(C)=O (stereo not given), the outcome was “inactive”.
With CCCCc1nc2cccnc2n1Cc1ccc(-c2ccccc2-c2nnn[nH]2)cc1 the outcome was “inactive”.
COC(=O)CCCC(=O)OC was tested, and the AC50 was 0.263 µM (active).
For CCOCCOCCO, the outcome was “inactive”.
In the case of CC(=O)OCC(COC(C)=O)OC(C)=O, the outcome is reported as “inactive”.
CCCCCCCCCCCCCCCCO was tested, and the outcome was “inactive”.
CC(C)c1cccc(C(C)C)c1 was tested, and the outcome was “inactive”.
COc1ccc(OC(F)(F)F)cc1CN[C@H]1CCCN[C@H]1c1ccccc1 was tested, and the outcome was “inactive”.
In the case of CCc1cc(C2=C(C(=O)O)N(c3ccccc3C(F)(F)F)S(=O)(=O)c3ccccc32)cc2c1OCO2, the outcome is reported as “inactive”.
With CC(C)COC(=O)CCCCC(=O)OCC(C)C the outcome was “inactive”.
With NC(=Nc1ccccc1)Nc1ccccc1 the outcome was “inactive”.
O=[Si]=O was tested, and the outcome was “inactive”.
O=C(O)CN(CC(=O)O)CC(=O)O was tested, and the outcome was “inactive”.
With O=C(Oc1ccccc1)c1cccc(C(=O)Oc2ccccc2)c1 the outcome was “inactive”.
In the case of CC(C)c1cccc(C(C)C)c1NC(=O)NS(=O)(=O)c1cc(C(C)(C)O)co1, the outcome is reported as “inactive”.
In the case of CCCCC(CC)CO (stereo not given), the outcome is reported as “inactive”.
CCCC(=O)O was tested, and the outcome was “inactive”.
In the case of CC1(C)C(=O)NC(=O)N1CO, the outcome is reported as “inactive”.
For CC(C)(C)c1ccccc1, the outcome was “inactive”.
For CSc1ccc(Oc2ccc(S(N)(=O)=O)cc2CN(C)C)cc1C, the AC50 was 81.5 µM (active).
NC1CCCCC1 was tested, and the outcome was “inactive”.
With O=C(O)CC(O)(CC(=O)O)C(=O)O the outcome was “inactive”.
For CC(N)=O, the outcome was “inactive”.
For COC(=O)CCC(=O)OC, the outcome was “inactive”.
In the case of CN(C)C(=O)NC1(c2ccccc2)CCN(CC[C@@]2(c3ccc(F)c(F)c3)CN(C(=O)c3ccccc3)CCO2)CC1, the AC50 is reported as 47 µM (active).
CCCC[C@H]1CN(CC2CCOCC2)C(=O)OC12CCN(C1(C)CCN(C(=O)c3c(C)ncnc3C)CC1)CC2 was tested, and the outcome was “inactive”.
O=Cc1ccccc1C=O was tested, and the outcome was “inactive”.
With Cc1cn([C@H]2C=C[C@@H](CO)O2)c(=O)[nH]c1=O the outcome was “inactive”.
With Oc1ccc(O)cc1 the outcome was “inactive”.
